According to PubChem BioAssay (NCI):
About 79,000 compounds went through this panel and 15% of them were active in at least one assay; those are over-represented in the sample as a whole. The source made the active and inactive calls. Rule as the data show it: active = growth inhibition above about 70%; inactive = the rest.

Experiment: NCI Yeast Anticancer Drug Screen. Data for the sgs1 mgt1 strain (AID 161);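 also: 0% = growth of cultures given vehicle only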
Conditions: S. cerevisiae sgs1 mgt1 strain, at 50.0 µM (retest, dose inferred, filed as 5.0), stronger effect = higher value
Method in brief: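 Growth of a repair-deficient yeast mutant was monitored after compound treatment and expressed as inhibition relative to vehicle-treated cultures.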

Structure (SMILES) | growth inhibition
CCOC(=O)C[P+](c1ccc(C)cc1)(c1ccc(C)cc1)c1ccc(C)cc1 | 82% (active)
O=C(NCCl)Nc1ccccc1 | 86% (active)
O=c1[nH]c2ccccc2c2cccc(F)c12 | 88% (active)
O=C(c1c(F)c(F)c(F)c(F)c1F)N1CCN(C(=O)c2c(F)c(F)c(F)c(F)c2F)C1=S | 94% (active)
O=C(CNS(=O)(=O)Cc1ccccc1)NCC(=O)NNc1ccccc1 | 63% (inactive)
CC1(C)C(=O)N(CCCCCCN2C(=O)C(C)(C)c3ccccc32)c2ccccc21 | 5% (inactive)
CC(=O)Nc1cccc2c1ccc1ccc3ccccc3c12 | 20% (inactive)
COc1ccc(-c2noc(=O)c3ccccc23)cc1 | 4% (inactive)
c1ccc([B-](c2ccccc2)(c2ccccc2)c2ccccc2)cc1 | -3% (inactive)
CCc1cccc(C)c1N1C(=O)C(=O)C(c2nc3ccccc3o2)/C(=N\NS(=O)(=O)c2ccc(C)cc2)C1=O (stereo unspecified) | 2% (inactive)
Cc1ccc(-[n+]2cc([O-])on2)cc1 | 0% (inactive)
CCOC(=O)C(Cc1cn(S(=O)(=O)c2ccccc2)c2ccccc12)(NC(C)=O)C(=O)OCC | 30% (inactive)
CC(=O)N1C=C2CCC3c4ccccc4NC3C2CC1 (stereo unspecified) | 13% (inactive)
O=c1cccccc1[O-].O=c1cccccc1[O-].O=c1cccccc1[O-].[Ce+3] | 13% (inactive)
CC(=O)OC(C#N)CC(C)(C)/[N+]([O-])=[N+](\[O-])C(C)(C)CC(C#N)OC(C)=O (stereo unspecified) | 97% (active)
O=C(O)C1(Cc2ccc3c(c2)CCC3)Cc2cc3c(cc2C1)CCC3 | -1% (inactive)
